Experimental data: publication PMC6212790, “How bacterial xenogeneic silencer rok distinguishes foreign from self DNA in its resident genome”
Over roughly 33,000 sequences, “e-score” has its median near -0.037; the highest 2% begin near 0.34. The list comes from a sample in which the highest values are over-represented; it also holds similar and randomly drawn sequences.

target: T1, GST-Rok (full length) (Bacillus subtilis subsp. subtilis str. …, UniProt O34857 1-191); assay: protein binding microarray; Rok is a gene silencer of Bacillus subtilis; high values mean tight binding; conditions: protein: recombinant; tags: GST (pTH5325, pDEST15-Magic modified); dsDNA, one strand shown
T1 sequence: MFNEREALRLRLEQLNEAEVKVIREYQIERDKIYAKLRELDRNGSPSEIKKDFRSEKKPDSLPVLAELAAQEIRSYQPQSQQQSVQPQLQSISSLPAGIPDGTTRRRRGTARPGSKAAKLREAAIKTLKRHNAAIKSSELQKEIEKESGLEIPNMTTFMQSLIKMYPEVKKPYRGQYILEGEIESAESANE
Procedure, shortened: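 Every oligonucleotide joins a 25-mer constant primer to a 35-mer variable part drawn from a de Bruijn sequence of order 10, so each non-palindromic 8-mer appears at least 32 times and each palindromic 8-mer 16 times. The preference for every 8-mer is reported as a unitless, rank-based enrichment score (E-score). This score spans 0.5 for the most favored 8-mer to −0.5 for the most disfavored.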

Row | Sequence | binding signal [E-score]
1 | GAAAAATA | 0.279
2 | AATATTGA | 0.287
3 | AACGTAGT | 0.0637
4 | CTATGTAA | 0.185
5 | GTATCCTA | 0.13
6 | GCTTTCTA | 0.224
7 | ATAACATA | 0.365
8 | ATAGGTAA | 0.223
9 | ATTGATTC | 0.127
10 | AATATCTA | 0.392
11 | ATAATTTC | 0.351
12 | CGATATCG | 0.243
13 | AACCATAA | 0.0915
14 | CGTGATAA | 0.124
15 | CTTATTAC | 0.299
16 | GTACGGTA | 0.232
17 | CGAGTAAC | 0.156
18 | ACCATCTC | -0.0707
19 | AAAAACTT | -0.0545
20 | ATATGTTA | 0.395
21 | GTATTAGA | 0.22
22 | ATACCATC | 0.198

Row | Sequence | binding signal [E-score]
23 | AGTTACGA | 0.167
24 | AGACTATA | 0.286
25 | TCGTTCAA | 0.0056
26 | ACCCTGTC | -0.0851
27 | AATTGTGT | 0.149
28 | ATTACCTA | 0.382
29 | CATTTCGA | -0.0105
30 | GTAGAGAA | 0.189
31 | CTCTAACC | -0.055
32 | TAAGCTGA | -0.0981
33 | CTAATCTC | 0.0718
34 | GCAGCTTA | -0.093
35 | ATAAACAA | 0.0341
36 | AGTGACAG | -0.0878
37 | ACAATAAC | 0.214
38 | AGCTATAT | 0.337
39 | AGTCTGAC | -0.198
40 | CGTAGAAA | 0.359
41 | TGATAAAA | 0.27
42 | ATAACAAT | 0.266
43 | AGTGGAGG | -0.0535
44 | AATACACA | 0.234

Row | Sequence | binding signal [E-score]
45 | CTAGTTTC | 0.413
46 | TACTTCGA | 0.332
47 | AGTACTTG | 0.297
48 | ACTTCACT | 0.0809
49 | AAGTCAAT | 0.226
50 | GAATTCTA | 0.357
51 | GATACCTA | 0.34
52 | CGGAATTA | 0.239
53 | AACTATTC | 0.315
54 | GAATTGTA | 0.254
55 | AACCAGAG | -0.187
56 | AGGTATAA | 0.322
57 | CATACATG | 0.143
58 | GCGATATA | 0.342
59 | GTCCGCAA | -0.0703
60 | AGCGGTAT | 0.321
61 | CTACTTTA | 0.31
62 | GAAGAAAA | -0.0942
63 | ATAATGTC | 0.175
64 | CTGCTTTA | 0.0813
65 | AGTTACTC | 0.188
66 | GATAGCTA | 0.35

Row | Sequence | binding signal [E-score]
67 | GATAGATA | 0.368
68 | GTTAGTTA | 0.258
69 | ACCTTCTC | -0.145
70 | CTAGTTAC | 0.418
71 | AATATGTC | 0.106
72 | GCATATTA | 0.242
73 | CTATATTA | 0.384
74 | ATAGTTTC | 0.398
75 | AATAGTTG | 0.313
76 | AGTATACT | 0.338
77 | ACCATAGT | 0.207
78 | ACTAGCTA | 0.347
79 | ACTAGTTG | 0.313
80 | TTGTACAA | 0.387
81 | ATTTTCTC | 0.264
82 | AGTTAGAT | 0.162
83 | ATTAATAA | 0.182
84 | GCTCCATA | 0.0969
85 | ATGGTAGC | 0.287
86 | ACATAACT | 0.347
